Only some compounds are listed: those with a hit (about 2.2% of all), similar ones and a draw of the others.
MITF TRPM1 inh – MITF TRPM1 promoter inhibition in SK-MEL-5 cells; 330,000 tested, 0.83% active; AID 488899; SK-MEL-5 TRPM1 promoter luciferase, 24 h; inhibition, % at 12.5 µM;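 active = mean inhibition across replicates of 60% or more, whatever share of single replicates reaches that level; inconclusive = some that reach 60%, reason not given; inactive = mean inhibition across replicates below 60%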
EWS-Fli inh – inhibitors of EWS/Fli oncoprotein transcriptional activity | A673 NR0B1-luciferase reporter, viability-normalised | inhibition, % at 12.6 µM | 350,000 tested, 0.67% active;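 active = mean inhibition of at least 50% after viability correction, with every replicate also passing that limit; inconclusive = mean reaches 50% but only one of two replicates passes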;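 note: firefly luciferase signal divided by Alamar Blue viability fluorescence both relative to DMSO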
PGC1a acetyl inh – lowers PGC1a acetylation signal in U2OS cells; AlphaScreen anti-acetyl-lysine; with virally co-expressed GCN5 acetyltransferase; inhibition, % at 15.6 µM; 350,000 tested, 0.17% active; AID 651687;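 active = every replicate shows inhibition of at least 40%; inconclusive = mean inhibition at least 40% but some replicate below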;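 note: 0% = neutral control wells and 100% = positive control wells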
EBV LMP1 NFkB – inhibitors of Epstein-Barr LMP1-induced NF-kappaB reporter; LMP1-induced NF-kappaB luciferase reporter cells, luminescence; inhibition, % at 12.5 µM; 350,000 tested, 0.69% active; AID 504558; in the data active = inhibition above about 41%; inconclusive = no clear call, values can overlap the other calls;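 note: 0% = neutral control wells and 100% = reference inhibitor control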
PAX8 reporter – inhibitors of PAX8 transcriptional activity in RMG-I cells; AID 652154; RMG-I TPO-luciferase reporter, SteadyGlo, 24 h; 360,000 tested, 1.2% active; inhibition, % at 12.6 µM;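 active = mean replicate inhibition at least 60% with every replicate also reaching 60%; inconclusive = only one of the two criteria is met; inactive = mean below 60% and not all replicates reaching 60%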;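 note: luciferase light reporting Pax8 driven TPO promoter activity; plate controls were median of neutral control wells for no effect and mitoxantrone controls for full effect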
LGR2 antag – blocks bursicon-induced cAMP signaling via Drosophila LGR2. 380,000 tested, 0.35% active. inhibition, % at 9.99 µM. HEK293 LGR2, CRE-luciferase, bursicon-stimulated, 4 h;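 active = drop in luminescence signal, shown as inhibition above about 50% in the replicate tests, limit read from the data, passing the limit was not always enough; inconclusive = probably only some replicates passing the limit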;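 note: agonist challenge used bursicon conditioned medium at about half maximal strength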
Active calls of the source: *; u = inconclusive; x = no result shown.

SMILES | MITF TRPM1 inh | EWS-Fli inh | PGC1a acetyl inh | EBV LMP1 NFkB | PAX8 reporter | LGR2 antag
CCc1ccc(C2=NN(CCC(=O)NC(C)c3ccc4c(c3)OCCO4)C(=O)CC2)cc1 (centres undefined) | 5.9 | 3.2 | 3.1 | 0.4 | 14.3 | 1.3
COc1cc(-c2csc(N3CCOCC3)n2)cc(OC)c1OC | 5.7 | x | 1.9 | -3.8 | x | -11.0
Cc1ccc(S(=O)(=O)N2C[C@H](O)COC[C@H]3O[C@@H](CC(=O)NCc4ccc(Cl)c(Cl)c4)CC[C@@H]32)cc1 | x | 25.0 | 3.7 | x | 74.5* | 6.5
CCNC(=O)C[C@H]1C=C[C@@H](NS(=O)(=O)c2ccc(F)cc2)[C@H](CO)O1 | x | 2.2 | -1.3 | x | -7.3 | 15.7
COCCCNC(=O)C(=O)NC1CCCCCC1 | -14.1 | 7.9 | 6.6 | -2.8 | -33.9 | -5.9
CC(C)NC(=O)N(C)C[C@H]1Oc2ncc(C#CC3(O)CCCC3)cc2C(=O)N([C@H](C)CO)C[C@H]1C | x | -6.9 | 10.1 | x | x | 9.5
CNC(=O)c1[nH]nc2c1CCc1ccccc1-2 | 7.8 | -4.1 | x | -7.4 | -17.0 | -2.4
CC(C)CC#Cc1ccc2c(c1)O[C@@H](CN(C)C(=O)Nc1ccccc1)[C@@H](C)CN([C@H](C)CO)S2(=O)=O | x | 26.5 | -17.7 | x | x | 3.9
Cc1cc(C)cc(NC(=O)/C=C/c2ccc([N+](=O)[O-])s2)c1 | 10.9 | 26.4 | x | -109.8 | -4.8 | -18.0
Cc1ccc(S(=O)(=O)N(C)C[C@H]2Oc3ccc(NS(=O)(=O)c4ccc(F)cc4)cc3CC(=O)N([C@H](C)CO)C[C@@H]2C)cc1 | x | 1.8 | 10.3 | x | -4.6 | 19.5
COc1ccc(C)cc1Nc1c2c(nc3ccccc13)CCC2 | 6.1 | 53.4* | x | 14.5 | 47.2 | -5.7
CCN(CC)C(=O)C1CCCN(c2ccc([N+](=O)[O-])cc2[N+](=O)[O-])C1 (centres undefined) | 17.4 | -6.6 | x | 52.4* | 4.0 | 21.2
COc1ccccc1-c1cc(C(F)(F)F)nc(S(=O)(=O)CCCC(=O)Nc2cccnc2Cl)n1 | 77.2* | 20.3 | -18.9 | -24.1 | 30.2 | x
COc1ccccc1NC(=O)N1CCCCN2[C@@H](CO)[C@H](c3ccc(-c4cccc(F)c4)cc3)[C@@H]2C1 | x | 0.0 | -29.4 | x | 27.4 | 75.7*
Cc1[nH]nc(-c2cccnc2)c1N=NN(C)C | 72.5* | 55.3* | x | 11.4 | 70.8* | 28.9
CCC(C)(C)c1ccc(Oc2cccc(C(=O)O)c2)cc1 | -35.5 | -80.2 | x | -16.3 | -29.8 | -34.1
Cn1c(/C=C/c2ccc([N+](=O)[O-])o2)nc2ccccc2c1=O | 84.5* | x | -41.1 | 87.7* | x | x
Cc1ccc(/C=C/C(=O)c2ccccc2O)cc1 | -36.6 | -91.4 | 2.7 | 2.7 | -155.7 | -54.4
O=C(Nc1cccc(F)c1)N1CCCCN2[C@@H](CO)[C@H](c3ccc(C#Cc4ccccc4)cc3)[C@@H]2C1 | x | 15.5 | 10.6 | x | 93.5* | -0.8
Cn1c(NCc2ccccc2)nc2cc(-c3ccccc3)sc2c1=O | x | -32.5 | x | x | 0.7 | -3.3
CCOC(=O)CCCC(=O)Nc1ncnc2c1C(c1ccccc1)c1c(ccc3ccccc13)O2 (centres undefined) | -1.6 | 4.8 | -1.1 | -9.9 | 19.8 | 25.9
C[C@H]1CCCCO[C@H](CN(C)Cc2ccc(Cl)c(Cl)c2)[C@@H](C)CN([C@@H](C)CO)C(=O)c2cc(NC(=O)Nc3ccc(F)cc3)ccc2O1 | x | 0.2 | -6.8 | x | 92.3* | 19.0
COc1ccc(-c2sc3ccc(OC)cc3c2C#Cc2cncn2C)cc1 | -8.1 | -5.8 | -6.5 | -33.2 | 64.7* | -4.0
COc1ccc(NC(=O)c2ccccn2)cc1 | 7.2 | x | -13.5 | 52.2* | x | x
O=C(C[C@@H]1CC[C@@H]2[C@H](COC[C@@H](O)CN2Cc2ccc(F)cc2)O1)NCc1ccccc1Cl | x | 11.2 | -11.5 | x | -33.4 | 5.3
SMILES | MITF TRPM1 inh | EWS-Fli inh | PGC1a acetyl inh | EBV LMP1 NFkB | PAX8 reporter | LGR2 antag
C[C@@H]1CN([C@@H](C)CO)C(=O)Cc2cc(N(C)C)ccc2O[C@H]1CN(C)Cc1ccc(Oc2ccccc2)cc1 | x | -15.5 | -16.5 | x | 81.5* | 21.3
O=[N+]([O-])c1nn(-c2ccc3c(c2)OCCO3)n(O)c1=Nc1ccc(Cl)cc1 | 63.7* | 16.1 | -3.3 | 57.6* | x | 34.3
O=C1C(=O)N(CCN2CCOCC2)C(c2ccccn2)/C1=C(/O)c1ccc(F)cc1 (centres undefined) | 4.4 | x | -24.8 | 0.6 | -13.3 | x
CNC(C)C#Cc1c(-c2cc(OC)c(OC)c(OC)c2)noc1C (centres undefined) | 17.0 | 6.8 | 14.9 | 2.7 | 0.1 | -6.5
O=C(Nc1cccc(F)c1)N1CC(=O)N2[C@H](CO)[C@H](c3ccc(C#Cc4cccnc4)cc3)[C@H]2C1 | x | x | 32.5 | x | x | 29.5
C[C@H](CO)N1C[C@H](C)[C@@H](CN(C)Cc2ccc(C(F)(F)F)cc2)Oc2ccc(NC(=O)CCCN(C)C)cc2C1=O | x | -4.2 | 5.3 | x | 0.4 | 5.2
Cc1cc(C)cc(OCC(O)CN2CCC(CN3C(=O)c4cccc5cccc(c45)C3=O)CC2)c1 (centres undefined) | 71.5* | 28.8 | 3.9 | 24.4 | 67.4* | 4.7
C[C@@H]1CN([C@H](C)CO)C(=O)c2cc(NS(=O)(=O)c3cn(C)cn3)ccc2O[C@@H](C)CCCCO[C@H]1CN(C)S(=O)(=O)c1cn(C)cn1 | x | -9.9 | 9.6 | x | -14.3 | 0.3
Cc1onc(C(=O)N2CCC(Cc3ccccc3)CC2)c1[N+](=O)[O-] | 0.3 | 59.2* | 19.5 | 17.2 | u | 3.3
C[C@@H]1CN([C@H](C)CO)C(=O)c2cc(NC(=O)CCC(F)(F)F)ccc2O[C@@H](C)CCCCO[C@@H]1CN(C)C | x | -4.8 | 23.3 | x | -14.5 | 1.1
CS(=O)(=O)Nc1ccc2c(c1)[C@H]1C[C@@H](CC(=O)NCc3ccc(Oc4ccccc4)cc3)O[C@H](CO)[C@H]1O2 | x | 20.3 | 7.1 | x | 15.5 | -6.4
COc1ccc2[nH]c(C)c(CCN3C(=O)C4CC=CCC4C3=O)c2c1 (centres undefined) | -2.4 | -17.9 | 3.2 | 1.0 | -3.6 | 2.2
CCOc1ccc2c(c1)C(C)=CC(C)(C)N2S(=O)(=O)c1ccc(NC(C)=O)cc1 | 47.6 | 47.1 | -106.1 | -2.1 | 87.7* | -5.2
C[C@@H]1CN([C@H](C)CO)C(=O)c2cc(NC(=O)Nc3ccc(F)cc3)ccc2O[C@@H](C)CCCCO[C@H]1CN(C)C(=O)NC1CCCCC1 | x | 13.7 | 0.1 | x | 84.0* | 0.6
Fc1ccc(-[n+]2nc(Nc3ccccc3)sc2-c2c(Cl)cccc2Cl)cc1 | 8.4 | 13.2 | -1.8 | -4.2 | 32.0 | 71.3*
C[C@@H]1CCCCO[C@H](CN(C)S(=O)(=O)c2cccs2)[C@H](C)CN([C@@H](C)CO)C(=O)c2cc(N(C)C)ccc2O1 | x | -1.0 | -19.6 | x | 24.6 | 1.5
O=C(CSc1nc2ccccc2c(=O)n1CCCN1CCOCC1)Nc1ccc(Br)cc1 | -9.5 | -4.1 | 8.5 | 49.2* | 18.7 | -21.0

Screening data as filed in PubChem BioAssay.
